Laboratory results as given in PubChem BioAssay.
The source made the active and inactive calls. Unless noted, how the calls were made is not given here.

Key:
[1] = HepG2 liver cancer cell viability effects, profiling panel, resazurin fluorescence, 24 h, PK04 Diversity Set (AID 1172); conditions: higher = more signal
[2] = basal S. cerevisiae growth modulation, no modifier, primary screen, OD600, strain BY4716, 24 h, basal condition (AID 1173); conditions: OD600, 24 h, higher = more signal, called active from +8 up or from −8 down
[3] = MM1S myeloma cell viability, profiling panel, resazurin fluorescence, basal, 24 h, PK04 Diversity Set (AID 1174); conditions: higher = more signal, called active from +8 up or from −8 down;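 further: MM1S multiple myeloma cell line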
[4] = target: Dihydroorotate dehydrogenase (quinone), mitochondrial (Plasmodium falciparum (isolate 3D7)) (UniProt Q08210); assay: PfDHODH enzyme inhibitors, primary screen, biochemical, C-terminal His tag, absorbance 600 nm (AID 1175); conditions: DCIP absorbance 600 nm, higher = more signal, called active from +8 up or from −8 down;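 further: recombinant parasite enzyme with a five histidine tag at its C terminus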
Sequence of Dihydroorotate dehydrogenase (quinone), mitochondrial (Plasmodium falciparum (isolate 3D7)) (Q08210 whole entry, looked up): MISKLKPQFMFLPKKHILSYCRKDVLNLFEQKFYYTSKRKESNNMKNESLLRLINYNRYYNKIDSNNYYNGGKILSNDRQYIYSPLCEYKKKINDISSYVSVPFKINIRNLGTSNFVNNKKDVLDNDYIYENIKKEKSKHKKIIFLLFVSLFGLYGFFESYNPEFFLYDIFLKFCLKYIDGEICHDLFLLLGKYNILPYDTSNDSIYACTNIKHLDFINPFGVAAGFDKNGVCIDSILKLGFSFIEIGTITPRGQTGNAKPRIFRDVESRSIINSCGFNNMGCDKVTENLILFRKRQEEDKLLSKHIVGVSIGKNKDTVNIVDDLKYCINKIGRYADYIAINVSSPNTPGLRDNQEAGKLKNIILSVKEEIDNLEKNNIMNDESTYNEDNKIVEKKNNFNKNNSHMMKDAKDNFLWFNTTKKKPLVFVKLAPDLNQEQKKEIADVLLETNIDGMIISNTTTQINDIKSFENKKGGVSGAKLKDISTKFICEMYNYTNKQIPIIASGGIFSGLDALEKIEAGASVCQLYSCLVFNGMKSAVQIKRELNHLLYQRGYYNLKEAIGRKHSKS

[5] = P. aeruginosa biofilm formation inhibitors, primary screen, strain PAO1, LB-PBS medium, absorbance 600 nm (AID 1176); conditions: P. aeruginosa PAO1 growth/biofilm, A600, 12 h; higher = more signal
[6] = S. cerevisiae RM11-1a growth modifiers, primary screen, strain RM11-1a, OD600, basal, 24 h (AID 1177); conditions: OD600, 24 h, higher = more signal, called active from +8 up or from −8 down;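 further: cultures grown under basal conditions with no added stressor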
[7] = E. coli acrAB mutant growth effects, primary screen, E. coli filamentation inducers, strain DRC39, OD650, 24 h (AID 1178); conditions: higher = more signal, called active from +8 up or from −8 down;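 further: growth measured as culture turbidity by optical density at 650 nm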
[8] = E. coli acrAB mutant growth effects, primary screen, E. coli filamentation inducers, strain DRC39, OD650, 48 h (AID 1179);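 further: screen aims at cell division blockers that make cells filament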; conditions: E. coli DRC39 delta-acrAB growth, higher = more signal, called active from +8 up or from −8 down
[9] = RPMI8226 myeloma cell viability, profiling panel, resazurin fluorescence, basal, 24 h, PK04 Diversity Set (AID 1180); conditions: higher = more signal;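 further: RPMI8826 multiple myeloma cell line at 5000 cells per well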
[10] = target: E3 ubiquitin-protein ligase XIAP (Homo sapiens) (UniProt P98170); assay: XIAP binders, primary screen, biophysical, small-molecule microarray, fluorescence 635 nm (AID 1181); conditions: small-molecule microarray binding, higher = more signal;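 further: score merges 667 nm emission and signal to noise over triplicate slides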
Sequence of E3 ubiquitin-protein ligase XIAP (Homo sapiens) (P98170 whole entry, looked up): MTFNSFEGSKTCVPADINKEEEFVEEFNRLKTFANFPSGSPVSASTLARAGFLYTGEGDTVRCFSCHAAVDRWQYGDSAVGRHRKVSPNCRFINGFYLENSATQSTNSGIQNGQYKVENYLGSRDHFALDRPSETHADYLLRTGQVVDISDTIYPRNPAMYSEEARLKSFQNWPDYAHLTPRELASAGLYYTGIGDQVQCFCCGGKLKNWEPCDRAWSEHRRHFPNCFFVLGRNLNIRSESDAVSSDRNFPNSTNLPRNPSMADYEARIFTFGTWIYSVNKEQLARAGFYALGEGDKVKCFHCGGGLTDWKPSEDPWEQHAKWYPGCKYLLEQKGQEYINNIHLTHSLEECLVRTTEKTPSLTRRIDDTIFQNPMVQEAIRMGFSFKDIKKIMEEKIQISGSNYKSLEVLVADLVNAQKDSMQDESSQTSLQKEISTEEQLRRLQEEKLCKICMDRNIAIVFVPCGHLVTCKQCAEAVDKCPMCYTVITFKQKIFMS

[11] = system: XIP peptide (Xip251-270) binding; assay: small-molecule binders of XIP peptide, primary screen, biochemical, small-molecule microarray, fluorescence 635/667 nm, 0.1 µg/mL protein (AID 1182); conditions: fluorescent protein binding, 635 nm, higher = more signal, called active from +8 up or from −8 down
[12] = system: XIP peptide (Xip251-270); assay: small-molecule binders of XIP peptide, primary screen, biochemical, small-molecule microarray, fluorescence 635/667 nm, 0.5 µg/mL protein (AID 1183); conditions: small-molecule microarray binding, fluorescence 635 nm; higher = more signal
[13] = Plasmodium falciparum growth inhibition, primary screen, strain 3D7, DAPI fluorescence, 100 nL (AID 1184);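 further: parasites grown inside human red blood cells in medium with human serum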; conditions: P. falciparum 3D7 growth, 3 d, higher = more signal
[14] = target: Homeobox protein Hox-A13 (Mus musculus) (UniProt Q62424); assay: inhibitors of HoxA13-DNA binding, primary screen, biochemical, fluorescence polarization, labeled oligonucleotide (AID 1185); conditions: 15 min, higher = more signal, called active from +8 up or from −8 down
Sequence of Homeobox protein Hox-A13 (Mus musculus) (Q62424 whole entry, looked up): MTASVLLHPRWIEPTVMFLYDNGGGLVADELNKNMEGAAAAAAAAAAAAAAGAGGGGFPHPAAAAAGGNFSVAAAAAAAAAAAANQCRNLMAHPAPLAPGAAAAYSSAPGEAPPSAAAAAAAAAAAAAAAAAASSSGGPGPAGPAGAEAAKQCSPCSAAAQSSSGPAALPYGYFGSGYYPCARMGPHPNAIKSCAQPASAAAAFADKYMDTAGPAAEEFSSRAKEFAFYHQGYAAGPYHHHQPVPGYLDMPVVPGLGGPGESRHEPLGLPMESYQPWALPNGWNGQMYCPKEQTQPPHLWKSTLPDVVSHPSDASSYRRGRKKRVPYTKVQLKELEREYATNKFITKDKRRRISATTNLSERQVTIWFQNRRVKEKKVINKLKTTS

[15] = inhibitors of hydroxyurea-induced Chk1 phosphorylation, primary screen, imaging, HeLa, phospho-Chk1 antibody, percent positive cells (AID 1186); conditions: hydroxyurea-induced phospho-Chk1 immunofluorescence imaging, higher = more signal
[16] = inhibitors of hydroxyurea-induced Chk1 phosphorylation, primary screen, imaging, HeLa, phospho-Chk1 nuclear intensity (AID 1187); conditions: hydroxyurea-induced phospho-Chk1 immunofluorescence imaging, higher = more signal

| SMILES | z-score [1] | z-score [2] | z-score [3] | composite z-score [4] | z-score [5] | z-score [6] | z-score [7] | z-score [8] | z-score [9] | composite z-score [10] | composite z-score [11] | composite z-score [12] | z-score [13] | z-score [14] | z-score [15] | z-score [16] |
| --- | --- | --- | --- | --- | --- | --- | --- | --- | --- | --- | --- | --- | --- | --- | --- | --- |
| O=C1NC(=O)C2C1C=CC(C(O)c1cccs1)N2Nc1ccc(Cl)cc1Cl (configuration not stated) | -1.14 | -6.97 (inactive) | -0.597 (inactive) | 0.572 (inactive) | 1.08 (inactive) | 1.45 (inactive) | 0.0751 (inactive) | -0.86 (inactive) | -0.229 | 0.0374 | 0.228 (inactive) | 0.554 | -0.335 | -4.05 (inactive) | -0.266 (inactive) | -0.45 (inactive) |
| Cc1ccc(S[C@]2(C(=O)NCCCN(C)C)CC(=O)N(Cc3cc(C(F)(F)F)cc(C(F)(F)F)c3)[C@@H]2c2ccc(CO)cc2)cc1 | -0.144 | -1.33 (inactive) | -0.522 (inactive) | -0.132 (inactive) | 0.621 (inactive) | -0.607 (inactive) | 0.0957 (inactive) | -0.339 (inactive) | -0.402 | 0.164 | -0.497 (inactive) | -0.583 | 0.798 | -2.68 (inactive) | 0.112 (inactive) | -0.331 (inactive) |
| CCOC(=O)C[C@H]1[C@H](OC(=O)c2cc3ccccc3oc2=O)[C@@H](NC(=O)c2ccccc2)c2cc(OCCCO)ccc2N1C(=O)c1ccc2ccccc2n1 | -0.359 | -0.594 (inactive) | -1.04 (inactive) | 0.542 (inactive) | -0.246 (inactive) | -0.5 (inactive) | -0.741 (inactive) | -1.2 (inactive) | -1.16 | -0.28 | -0.0302 (inactive) | 0.503 | -0.566 | -3.63 (inactive) | 0.091 (inactive) | 0.0741 (inactive) |
| COC(=O)C(CC#Cc1ccc2c(c1)[C@]1(C(=O)N2)[C@H](c2ccc(OCCO)cc2)N2[C@H](c3ccccc3)[C@H](c3ccccc3)OC(=O)[C@H]2[C@@H]1C(=O)Nc1nc2ccccc2s1)C(=O)OC | 1.51 | 2.09 (inactive) | 0.932 (inactive) | -0.983 (inactive) | 2.98 (inactive) | 3.16 (inactive) | 1.01 (inactive) | 0.824 (inactive) | -0.257 | -0.138 | 0.081 (inactive) | 0.54 | -1.79 | 0.63 (inactive) | -0.378 (inactive) | -0.763 (inactive) |
| CN1C=C(C(=O)OCCS(C)(=O)=O)C(C(=O)OCCS(C)(=O)=O)=CC(c2ccc(CO)cc2)=CC1C1CC1 (configuration not stated) | -0.15 | -1.68 (inactive) | -0.83 (inactive) | -0.524 (inactive) | -0.447 (inactive) | 0.0635 (inactive) | 0.815 (inactive) | 0.63 (inactive) | -0.189 | -0.359 | 0.943 (inactive) | -0.452 | -2.35 | -5.4 (inactive) | -1.15 (inactive) | 0.15 (inactive) |
| CN1C(=O)C2C=CC(C(O)c3ccc([N+](=O)[O-])cc3)N(N3CCCCC3)C2C1=O (configuration not stated) | -0.777 | 0.217 (inactive) | -0.51 (inactive) | 0.0871 (inactive) | 0.711 (inactive) | 0.189 (inactive) | -0.884 (inactive) | -1.24 (inactive) | -0.85 | 0.384 | 0.0993 (inactive) | 0.471 | -0.114 | -3.98 (inactive) | -0.224 (inactive) | -0.167 (inactive) |
| Cc1nc2cc(Br)ccc2c(=O)o1 | 0.817 | -0.691 (inactive) | 0.065 (inactive) | -0.442 (inactive) | -0.214 (inactive) | -1.08 (inactive) | 0.705 (inactive) | 1.42 (inactive) | 1.21 | -0.0426 | 0.312 (inactive) | 0.139 | -0.973 | 0.0804 (inactive) | -0.131 (inactive) | 0.134 (inactive) |
| CCCC#C[Si](O[C@H](CC)c1cn(Cc2cccc(Cl)c2)nn1)(C(C)C)C(C)C | 0.345 | -12.9 (active) | 0.0454 (inactive) | -0.345 (inactive) | -0.0057 (inactive) | 0.61 (inactive) | 1.11 (inactive) | 0.775 (inactive) | 0.33 | -0.0855 | -0.0517 (inactive) | 0.298 | -0.0039 | -0.759 (inactive) | -0.501 (inactive) | -0.675 (inactive) |
| CC(C)N1C(=O)C[C@@](C(=O)NCC(F)(F)F)(c2ccc([N+](=O)[O-])cc2)[C@H]1c1ccc(CO)cc1 | -0.228 | -0.957 (inactive) | 1.26 (inactive) | -0.297 (inactive) | 0.255 (inactive) | -1.09 (inactive) | 0.818 (inactive) | 0.629 (inactive) | 0.939 | -0.0448 | 0.0334 (inactive) | 0.202 | -1.38 | -2.67 (inactive) | -0.317 (inactive) | -0.273 (inactive) |
| CCOC(=O)C[C@H]1[C@H](OC(=O)c2ccccc2-c2ccccc2)[C@@H](NC(=O)CC(C)C)c2cc(OCCCO)ccc2N1C(=O)Cc1ccc(OC)cc1 | -0.211 | -0.184 (inactive) | 0.0683 (inactive) | 0.712 (inactive) | -0.165 (inactive) | -0.0992 (inactive) | -0.234 (inactive) | -0.488 (inactive) | 0.456 | -0.135 | -0.245 (inactive) | -0.328 | -0.106 | -5.17 (inactive) | 0.34 (inactive) | 0.524 (inactive) |
| COCCOC(=O)N1C(=O)[C@@]2(c3cc(C#CCCO)ccc31)[C@H](C(N)=O)[C@H]1C(=O)O[C@H](c3ccccc3)[C@H](c3ccccc3)N1[C@@H]2c1ccc(O)cc1 | -0.256 | -0.089 (inactive) | 0.0773 (inactive) | -0.176 (inactive) | 0.181 (inactive) | -0.204 (inactive) | 0.125 (inactive) | -0.176 (inactive) | -0.104 | 0.142 | -0.13 (inactive) | -0.452 | 2.08 | -4.08 (inactive) | 0.0513 (inactive) | -0.0312 (inactive) |
| COc1cc2c(cc1O)C(C1CC1)N(Cc1sc3ccccc3c1Cl)CC2 (configuration not stated) | -1.58 | -18.3 (active) | -0.789 (inactive) | -0.931 (inactive) | -1.33 (inactive) | -22 (active) | 0.531 (inactive) | -0.75 (inactive) | -1.42 | -0.031 | 0.275 (inactive) | 0.637 | -1.23 | -2.44 (inactive) | -0.147 (inactive) | 0.302 (inactive) |
| NC(=O)NCC#Cc1ccc2c(c1)[C@]1(C(=O)N2)[C@H](C(=O)Nc2nc3ccccc3s2)[C@H]2C(=O)O[C@H](c3ccccc3)[C@H](c3ccccc3)N2[C@@H]1c1ccccc1OCCO | 0.446 | 0.32 (inactive) | -0.784 (inactive) | 2.26 (inactive) | 1.6 (inactive) | 1.8 (inactive) | -0.846 (inactive) | -0.728 (inactive) | -0.651 | 0.711 | 0.478 (inactive) | 0.606 | -1.74 | 2.54 (inactive) | 0.302 (inactive) | 0.603 (inactive) |
| O[C@@H](Cc1ccccc1)[C@H]1C2C=CCCC=C2CN1Cc1cccc(Cl)c1 (some centres not stated) | 0.318 | -4.3 (inactive) | -0.686 (inactive) | -0.255 (inactive) | 1.27 (inactive) | -0.068 (inactive) | 0.779 (inactive) | 0.73 (inactive) | -0.0704 | -0.365 | 0.164 (inactive) | 0.421 | 0.461 | -7.63 (inactive) | 0.415 (inactive) | 0.0708 (inactive) |
| CCOC(=O)C[C@H]1[C@H](OC(=O)c2ccc(-c3ccccc3)cc2)[C@@H](NC(=O)Cc2ccc(OC)cc2)c2cc(OCCCO)ccc2N1C(=O)c1ccccc1 | -0.616 | 0.695 (inactive) | -0.113 (inactive) | 0.11 (inactive) | -0.252 (inactive) | 0.87 (inactive) | 0.303 (inactive) | 0.339 (inactive) | 0.0662 | 0.15 | -0.243 (inactive) | -0.464 | -0.791 | -2.14 (inactive) | 0.2 (inactive) | 0.106 (inactive) |
| CCOC(=O)C[C@H]1[C@H](OC(=O)c2ccc(C(=O)c3ccccc3)cc2)[C@@H](NC(=O)c2ccc3ccccc3n2)c2cc(OCCCO)ccc2N1C(=O)c1ccccc1 | -0.0237 | 0.854 (inactive) | -0.266 (inactive) | -0.203 (inactive) | 0.0186 (inactive) | -0.0492 (inactive) | -0.28 (inactive) | -0.211 (inactive) | -0.999 | -0.0326 | -0.021 (inactive) | 0.545 | -0.894 | -1.37 (inactive) | 0.645 (inactive) | 0.334 (inactive) |
| C[C@H]1C2[C@H](Cc3ccccc3)NC(=O)[C@]23C(=O)N[C@H](Cc2ccccc2)C(=O)N2CCC[C@H]2C(=O)NC/C=C\C/C=C/C3[C@@H]2O[C@]12C (some centres not stated) | 0.696 | -1.96 (inactive) | 1.22 (inactive) | -1.51 (inactive) | 1.01 (inactive) | -0.835 (inactive) | 1.11 (inactive) | -0.0988 (inactive) | 1.19 | 0.091 | 0.297 (inactive) | 0.192 | -0.227 | -6.27 (inactive) | -0.291 (inactive) | -0.104 (inactive) |
